From PubChem BioAssay (EPA / NIEHS) come the findings set out here.

Read-out in assay [1]: Interleukin-1 alpha (IL1a), IL1A (gene 3552)
Briefly: BSK_KF3CT_IL1a: BioMAP Diversity Plus: KF3CT Assay for Interleukin-1 alpha (IL1a) Biomarker Activity (AID 2283070). The following applies: primary human keratinocytes with fibroblasts; actives raise or lower the signal. In a few lines:
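Readout is IL-1a level by ELISA, compared bidirectionally with DMSO as baseline. Cells: human keratinocytes co-cultured with foreskin fibroblasts, harvested 24 h post-dose.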

Read-out in assay [2]: TIMP metallopeptidase inhibitor 2 (TIMP2), TIMP2 (gene 7077)
Briefly: BSK_KF3CT_TIMP2: BioMAP Diversity Plus: KF3CT Assay for TIMP metallopeptidase inhibitor 2 (TIMP2) Biomarker Activity (AID 2283071). To be noted: primary human keratinocytes with fibroblasts; actives raise or lower the signal. A digest of the protocol: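 ELISA readout of TIMP-2 in keratinocyte plus foreskin fibroblast co-cultures (human skin primary cells), 24 h post-dose. Gain or loss of signal fitted relative to DMSO.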

Read-out in assay [3]: Transforming growth factor beta 1 (TGFb1), TGFB1 (gene 7040)
Briefly: BSK_KF3CT_TGFb1: BioMAP Diversity Plus: KF3CT Assay for Transforming growth factor beta 1 (TGFb1) Biomarker Activity (AID 2283072). To be noted: primary human keratinocytes with fibroblasts; actives raise or lower the signal. A digest of the protocol: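 Read-out: ELISA for TGF-b1 in keratinocyte/foreskin fibroblast human skin co-culture, 24 h after dosing; bidirectional curve fit vs DMSO baseline; gain or loss of signal scored.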

Read-out in assay [4]: C-C motif chemokine 2 (Homo sapiens) (UniProt P13500)
Briefly: BSK_KF3CT_MCP1: BioMAP Diversity Plus: KF3CT Assay for Monocyte Chemoattractant Protein 1 (MCP1/CCL2) Biomarker Activity (AID 2283073). To be noted: primary human keratinocytes with fibroblasts; actives raise or lower the signal. A digest of the protocol: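 KF3CT skin co-culture (keratinocytes/foreskin fibroblasts), 24 h post-dose; MCP-1 by ELISA; gain/loss of signal fit bidirectionally vs DMSO baseline.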

Read-out in assay [5]: Matrix Metallopeptidase 9 (MMP9), MMP9 (gene 4318)
Put plainly: BSK_KF3CT_MMP9: BioMAP Diversity Plus: KF3CT Assay for Matrix Metallopeptidase 9 (MMP9) Biomarker Activity (AID 2283074).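 For AC50: MMP9 protein level quantified by ELISA in the co-culture.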 The following applies: primary human keratinocytes with fibroblasts; actives raise or lower the signal. A digest of the protocol:
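Values come from bidirectional fitting relative to DMSO of MMP-9 levels, which were measured by ELISA. Measurements were taken 24 h after chemical dosing of a keratinocyte and foreskin fibroblast co-culture.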

Read-out in assay [6]: urokinase plasminogen activator (uPA), PLAU (gene 5328)
Briefly: BSK_KF3CT_uPA: BioMAP Diversity Plus: KF3CT Assay for urokinase plasminogen activator (uPA) Biomarker Activity (AID 2283075). The following applies: primary human keratinocytes with fibroblasts; actives raise or lower the signal. A digest of the protocol:
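Values derive from bidirectional fitting against DMSO controls. Keratinocyte/foreskin fibroblast co-cultures received chemical; 24 h later uPA was detected by ELISA, with SRB total-protein staining in parallel wells for overt cytotoxicity.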

Read-out in assay [7]: CD40, CD40 (gene 958)
Briefly: BSK_LPS_CD40: BioMAP Diversity Plus: LPS Assay for CD40 Biomarker Activity (AID 2283076). To be noted: primary human HUVEC with PBMC; actives raise or lower the signal. In a few lines: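 ELISA readout of CD40 in HUVEC/PBMC co-culture (BSK_LPS system), 24 h post-dosing; bidirectional curve fit, DMSO baseline; parallel SRB total-protein staining for cytotoxicity.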

Read-out in assay [8]: E-selectin (Homo sapiens) (UniProt P16581)
Put plainly: BSK_LPS_Eselectin: BioMAP Diversity Plus: LPS Assay for Eselectin Biomarker Activity (AID 2283077). The following applies: primary human HUVEC with PBMC; actives raise or lower the signal. A digest of the protocol: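 ELISA readout of E-selectin, 24 h post-dose, HUVEC + PBMC co-culture (LPS system). Gain or loss of signal vs DMSO baseline, bidirectional fit.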

Read-out in assay [9]: Interleukin-8 (IL8), CXCL8 (gene 3576)
Briefly: BSK_LPS_IL8: BioMAP Diversity Plus: LPS Assay for Interleukin-8 (IL8) Biomarker Activity (AID 2283078). To be noted: primary human HUVEC with PBMC; actives raise or lower the signal. In a few lines: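 HUVEC + PBMC co-culture, LPS-activated; test chemicals dosed, IL-8 read by ELISA at 24 h. Bidirectional curve fit vs DMSO baseline (gain or loss of signal).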

The nature of assay [10]: BSK_LPS_SRB: Viability Assessment in the BioMAP Diversity Plus: LPS Assay (AID 2283079).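 Note: total protein by sulforhodamine B absorbance as a cytotoxicity measure; measured one day after compound addition; fitted in both directions against DMSO so loss or gain of signal counts.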 To be noted: primary human HUVEC with PBMC. In a few lines:
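HUVEC + PBMC co-culture, LPS-stimulated; compound 24 h. 10% TCA fix, 0.1% SRB stain, A560. Bidirectional fit vs DMSO.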

Read-out in assay [11]: Interleukin-1 alpha (IL1a), IL1A (gene 3552)
Briefly: BSK_LPS_IL1a: BioMAP Diversity Plus: LPS Assay for Interleukin-1 alpha (IL1a) Biomarker Activity (AID 2283080). To be noted: primary human HUVEC with PBMC; actives raise or lower the signal. In a few lines: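 HUVEC/PBMC co-culture, LPS system; 24 h after dosing; IL-1a by ELISA; gain or loss of signal fitted bidirectionally vs DMSO baseline.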

Assay [12] in a line: BSK_LPS_PGE2: BioMAP Diversity Plus: LPS Assay for Prostaglandin E2 (PGE2) Biomarker Activity (AID 2283082).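 For AC50: secreted prostaglandin E2 measured by ELISA in LPS-stimulated co-culture.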 The following applies: primary human HUVEC with PBMC; actives raise or lower the signal. In a few lines:
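ELISA read-out of PGE2 from human umbilical vein endothelial cells co-cultured with peripheral blood mononuclear cells under LPS, 24 h post-dose. Gain or loss of signal scored relative to DMSO baseline.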

Read-out in assay [13]: Macrophage colony-stimulating factor (MCSF), CSF1 (gene 1435)
Put plainly: BSK_LPS_MCSF: BioMAP Diversity Plus: LPS Assay for Macrophage colony-stimulating factor (MCSF) Biomarker Activity (AID 2283083). To be noted: primary human HUVEC with PBMC; actives raise or lower the signal. A digest of the protocol:
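HUVEC + PBMC co-culture (human primary), 24 h post-dose; M-CSF by ELISA; gain/loss of signal fitted bidirectionally vs DMSO baseline.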

Read-out in assay [14]: Tissue Factor, F3 (gene 2152)
Briefly: BSK_LPS_TissueFactor: BioMAP Diversity Plus: LPS Assay for Tissue Factor Biomarker Activity (AID 2283084). The following applies: primary human HUVEC with PBMC; actives raise or lower the signal. In a few lines:
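HUVEC/PBMC co-culture, LPS-activated; CD142 ELISA read 24 h post-dose; bidirectional curve fit vs DMSO negative control.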

Read-out in assay [15]: Tumor necrosis factor (Homo sapiens) (UniProt P01375)
Briefly: BSK_LPS_TNFa: BioMAP Diversity Plus: LPS Assay for Tumour Necrosis Factor alpha (TNFa) Biomarker Activity (AID 2283085).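 For AC50: TNFa protein level quantified by ELISA in the co-culture.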 To be noted: primary human HUVEC with PBMC; actives raise or lower the signal. A digest of the protocol:
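HUVEC/PBMC co-culture, LPS-stimulated; 24 h post-dose; TNFa by ELISA; gain or loss of signal fitted bidirectionally vs DMSO baseline.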

Read-out in assay [16]: Vascular cell adhesion molecule 1 (VCAM1), VCAM1 (gene 7412)
Briefly: BSK_LPS_VCAM1: BioMAP Diversity Plus: LPS Assay for Vascular cell adhesion molecule 1 (VCAM1) Biomarker Activity (AID 2283086). The following applies: primary human HUVEC with PBMC; actives raise or lower the signal. A digest of the protocol:
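ELISA read-out of VCAM-1 at 24 h post-dosing in an LPS-driven HUVEC/PBMC primary human co-culture; gain or loss of signal fitted bidirectionally against DMSO baseline. Cytotoxicity tracked in parallel cultures by SRB total-protein staining.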

Read-out in a further assay: CD38, CD38 (gene 952)
Briefly: BSK_SAg_CD38: BioMAP Diversity Plus: SAg Assay for CD38 Biomarker Activity (AID 2283087). To be noted: primary human HUVEC with PBMC; actives raise or lower the signal. In a few lines:
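Measures CD38 on a human endothelial/PBMC co-culture driven by SEB and TSST-1, 24 h after compound exposure, using ELISA with fluorescence detection; DMSO defines baseline for bidirectional curve fitting.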

Read-out in a further assay: CD69, CD69 (gene 969)
Briefly: BSK_SAg_CD69: BioMAP Diversity Plus: SAg Assay for CD69 Biomarker Activity (AID 2283089).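 For AC50: cell surface CD69 protein quantified by ELISA with fluorescence detection.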 To be noted: primary human HUVEC with PBMC; actives raise or lower the signal. In a few lines:
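HUVEC co-cultured with PBMC were dosed with chemical, and CD69 was measured by ELISA with fluorescence read-out 24 h later. Bidirectional curve fitting used DMSO as negative control and activity baseline.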

Read-out in assay [17]: Monocyte Chemoattractant Protein-1 (MCP1), CCL2 (gene 6347)
Put plainly: BSK_LPS_MCP1: BioMAP Diversity Plus: LPS Assay for Monocyte Chemoattractant Protein-1 (MCP1) Biomarker Activity (AID 2283081). The following applies: primary human HUVEC with PBMC; actives raise or lower the signal. A digest of the protocol: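 ELISA read-out of MCP-1 after 24 h chemical dosing of a human umbilical vein endothelial cell/peripheral blood mononuclear cell co-culture stimulated with LPS. Gain or loss of signal fitted relative to DMSO controls.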

Read-out in assay [18]: CD40, CD40 (gene 958)
Briefly: BSK_SAg_CD40: BioMAP Diversity Plus: SAg Assay for CD40 Biomarker Activity (AID 2283088). The following applies: primary human HUVEC with PBMC; actives raise or lower the signal. A digest of the protocol: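 HUVEC/PBMC co-culture, 24 h post-dose; CD40 by ELISA, fluorescence intensity; bidirectional fit vs DMSO negative control.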

The AC50 is the midpoint of the concentration-response curve, whichever way the signal moves.

Active and inactive are the calls of the source. Rule for the calls: active = hit-call score of the fitted dose curve at least 0.9, where 1 is the maximum; inactive = score below 0.9.

Chain of E-selectin (Homo sapiens) (P16581 whole entry, looked up): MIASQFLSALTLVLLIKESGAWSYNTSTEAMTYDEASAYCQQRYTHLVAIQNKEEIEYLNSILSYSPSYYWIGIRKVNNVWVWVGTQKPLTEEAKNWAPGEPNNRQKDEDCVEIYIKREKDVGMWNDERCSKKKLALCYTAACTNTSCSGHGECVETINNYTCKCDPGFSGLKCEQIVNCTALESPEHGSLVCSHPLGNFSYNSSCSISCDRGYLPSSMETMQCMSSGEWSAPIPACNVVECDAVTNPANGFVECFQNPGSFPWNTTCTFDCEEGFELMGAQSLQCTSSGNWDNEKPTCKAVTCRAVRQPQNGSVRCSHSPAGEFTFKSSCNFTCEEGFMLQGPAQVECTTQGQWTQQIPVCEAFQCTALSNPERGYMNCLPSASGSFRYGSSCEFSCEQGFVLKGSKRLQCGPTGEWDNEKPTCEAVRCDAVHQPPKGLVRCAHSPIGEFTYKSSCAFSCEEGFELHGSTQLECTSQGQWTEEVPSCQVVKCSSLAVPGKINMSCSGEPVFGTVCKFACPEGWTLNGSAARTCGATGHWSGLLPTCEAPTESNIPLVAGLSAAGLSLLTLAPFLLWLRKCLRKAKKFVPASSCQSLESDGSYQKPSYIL
Chain of Tumor necrosis factor (Homo sapiens) (P01375 whole entry, looked up): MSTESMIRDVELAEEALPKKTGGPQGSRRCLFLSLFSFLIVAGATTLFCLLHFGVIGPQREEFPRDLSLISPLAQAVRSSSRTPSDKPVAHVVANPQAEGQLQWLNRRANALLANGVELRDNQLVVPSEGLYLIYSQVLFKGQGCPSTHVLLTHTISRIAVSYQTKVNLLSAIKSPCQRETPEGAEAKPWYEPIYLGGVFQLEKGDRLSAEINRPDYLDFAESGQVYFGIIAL

With `CCOP(=S)(OCC)Oc1ccc([N+](=O)[O-])cc1`, the outcome in assay [1], in assay [2], in assay [3], in assay [4], in assay [5] and in assay [6] was inactive. The outcome in assay [8], in assay [9], in assay [10], in [11], in [14] and in assay [15] was inactive. In addition, the half-maximal activity concentration (AC50) is 16.7 µM (active) in the assay with CD40, CD40 (gene 958) [7]; 20 µM (active) in assay [12]; 20 µM (active) in assay [13]; 20 µM (active) in [16]; 20 µM (active) with CD38, CD38 (gene 952); 32.4 µM (active) with CD69, CD69 (gene 969).
On to `CC(C)[C@H](C(=O)O[C@H](C#N)c1cccc(Oc2ccccc2)c1)c1ccc(Cl)cc1`, for which the outcome in assay [1] was “inactive”; in assay [3], “inactive”; in assay [4], “inactive”; in assay [5] it was “inactive”; in assay [6], “inactive”; with CD40, CD40 (gene 958) [7] it was “inactive”. The outcome in assay [10], in [11], in assay [17], in [13], in [14] and in assay [15] was inactive. For the same molecule, the outcome in [16] was “inactive”; with CD38, CD38 (gene 952), “inactive”; with CD40, CD40 (gene 958) [18] it was “inactive”; in the assay with CD69, CD69 (gene 969) it was “inactive”. Also, the AC50 is 7.16 µM (active) in assay [8] and 5.9 µM (active) in [9].
Turning to `CCc1cccc(CC)c1N(COC)C(=O)CCl`, the outcome in assay [1], in [2], in [3], in assay [4], in [6] and in assay [9] was inactive. The outcome in [17], in assay [12] and in assay [14] was inactive. Further, the half-maximal activity concentration (AC50) is 20 µM (active) in assay [5]; 13.8 µM (active) in the assay with CD40, CD40 (gene 958) [7]; 33.8 µM (active) in assay [8]; 3.97 µM (active) in [10]; 1.06 µM (active) in assay [11]; 13.6 µM (active) in assay [13]. Besides, the AC50 was 1.31 µM (active) in assay [15]; 26.9 µM (active) in assay [16]; 28.6 µM (active) with CD38, CD38 (gene 952); 15.4 µM (active) with CD69, CD69 (gene 969).
As for `COc1cc(OC)nc(Sc2cccc(Cl)c2C(=O)O)n1`, the outcome in [1], in assay [2], in [3], in assay [4], in assay [5] and in [6] was inactive. For the same molecule, the outcome with CD40, CD40 (gene 958) [7] was “inactive”; in assay [8] it was “inactive”; in assay [9], “inactive”; in assay [10], “inactive”; in assay [11], “inactive”; in [17], “inactive”. Besides, the outcome in assay [12] is “inactive”; in assay [13], “inactive”; in [14] it was “inactive”; in [15] it was “inactive”; in [16], “inactive”; in the assay with CD38, CD38 (gene 952), “inactive”. Moreover, the result in the assay with CD69, CD69 (gene 969) was inactive.
